# PubChem BioAssay AID1240 (Sanford-Burnham Center for Chemical Genomics, 2008)
# The campaign covered roughly 50,000 compounds. About 800 (1.6%) showed an effect of 50% or more. For the sample, strong results were picked, then their nearest neighbours and some compounds at random.
# Target: Bcl-2-like protein 10 (Homo sapiens) (UniProt Q9HD36)
# Test: TR3 peptide-Bcl-B binding displacers, biochemical primary FP assay, phenotype converters (AID 1240);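 further: 0% = Bcl-B with tracer peptide and DMSO and 100% = tracer peptide lacking Bcl-B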
# Conditions: GST-Bcl-B / FITC-TR3 peptide fluorescence polarization; stronger effect = higher value; compound at 3.75 mg/L
# Chain of Bcl-2-like protein 10 (Homo sapiens) (Q9HD36 whole entry, looked up): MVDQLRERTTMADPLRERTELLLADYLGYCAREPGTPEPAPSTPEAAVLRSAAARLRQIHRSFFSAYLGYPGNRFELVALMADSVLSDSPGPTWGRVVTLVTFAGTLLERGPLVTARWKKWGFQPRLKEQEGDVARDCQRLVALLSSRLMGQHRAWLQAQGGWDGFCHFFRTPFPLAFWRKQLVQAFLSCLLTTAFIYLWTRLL
row,SMILES,displacement
1,COc1cc(CNc2ccc(Br)cc2C)cc(OC)c1OC,13.2%
2,COc1ccc(C2CC(c3ccc(F)cc3)=NN2c2ccccc2)cc1OC (stereo not drawn),64.4%
3,C=CCOc1ccc(/C=C2/C(=O)NC(=O)N(c3cccc(C)c3)C2=O)cc1OCC,126%
4,O=c1c2c(nc3cc(-c4cccc(F)c4)[nH]n13)CCS2,9.2%
5,CCN1C(=O)/C(=C\c2ccccc2)C(C(=O)OC)=C1C,-23.3%
6,COc1cc(/C=C2\SC(=S)N(CC(=O)N3CCCc4ccccc43)C2=O)cc(OC)c1OC,91.5%
7,COc1ccc(-n2nc3cc(C)c(NC(=O)c4cccnc4)cc3n2)cc1,5.1%
8,CCOC(=O)NC(NC(=O)OCC)c1cccc([N+](=O)[O-])c1,-5.1%
9,O=C(Nc1ccc(OC(F)(F)F)cc1)c1cccc([N+](=O)[O-])c1,-1.6%
10,Cc1ccc(S(=O)(=O)N/N=C/c2ccc(-c3ccc([N+](=O)[O-])cc3Cl)o2)cc1,-9.8%
11,CS(=O)(=O)N(CC(=O)O)c1ccc(F)cc1,6.7%
12,C=CCN1C(=O)/C(=C\c2ccccc2)C(C(=O)OC)=C1C,-2.2%
13,COc1cc(C(=O)NN2C(=O)/C(=C/c3ccc(OC)c(OC)c3)SC2=S)ccc1O,-28.1%
14,Clc1ccc2nc(N/N=C/c3ccc4ncccc4c3)nc(-c3ccccc3)c2c1,-2.6%
15,COc1ccc(CN2CCN(C3CCC(c4ccccc4)CC3)CC2)c(OC)c1OC (stereo not drawn),-12%
16,CC(=O)N(c1ccc(Br)cc1)C1SC(=O)N(c2cccc(C)c2)C1=O (stereo not drawn),-0.5%
17,COc1ccc(CC(=O)Nc2cccc(NC(=O)c3cccc(Cl)c3)c2)cc1OC,-0.7%
18,CCSc1nnc2c(n1)OC(c1ccc(OCc3ccccc3)cc1)Nc1ccccc1-2 (stereo not drawn),120%
19,Cc1cc(C)cc(N=CC2=C(O)CC(c3ccccc3)CC2=O)c1 (stereo not drawn),84.1%
20,O=c1[nH]c(=O)n(Cc2ccc(F)cc2)c(O)c1/C=C1/C=CC=N1,32%
21,COc1cc(NC(=O)CCCOc2ccccc2)c(OC)cc1Cl,71.9%
22,Cc1n[nH]c(C)c1Sc1ccccc1N=Cc1cc(Cl)ccc1O,0%
23,COc1ccc(/C=C2\C=C(c3ccc(Cl)cc3)OC2=O)c(OC)c1,25.2%
24,Cc1cc2nc(-c3ccc(C)c(NC(=O)/C=C/c4ccco4)c3)oc2cc1C,-5.3%
25,COc1ccc(-n2c(=O)c3c4c(sc3n3c(SCCC(C)C)nnc23)CCCC4)cc1,89.8%
26,CCOc1ccc(/C=C2\SC(=S)N(CCC(=O)Nc3ccccn3)C2=O)cc1,-4.3%

row,SMILES,displacement
1,CC(=O)NC1=NC(=O)/C(=C\c2ccc(C(C)C)cc2)S1,-10.2%
2,Cc1c(NC(=O)/C=C/c2ccccc2)c(=O)n(-c2ccccc2)n1C,2.7%
3,Cc1cc(/C=C2/NC(=O)NC2=O)c(C)n1-c1cccc(Cl)c1,10%
4,O=C(CNc1ccc2ccccc2c1)N/N=C/c1ccc(Br)c([N+](=O)[O-])c1,-4.4%
5,O=C1NC(=O)N(c2ccccc2)C(=O)/C1=C\c1ccc(-c2ccc([N+](=O)[O-])cc2Cl)o1,11.5%
6,O=C(O)c1cccc(N(CCO)CCO)c1,6%
7,O=C(NC1CCN(Cc2ccccc2)CC1)c1ccc(F)cc1,2.6%
8,O=C(Nc1ccc2c(c1)OCCO2)c1cc2ccccc2o1,-6.3%
9,Cc1cc(C=C2C(=O)NC(=S)NC2=O)c(-c2ccccc2)n1-c1ccccc1,162%
10,COc1ccc(CN2CCN(C(=O)c3ccc(F)cc3)CC2)cc1Br,8.4%
11,CC(=O)N(CCC1(Cc2ccccc2)CCOC(C)(C)C1)Cc1ccccc1 (stereo not drawn),7.8%
12,O=c1oc2cc(OCc3c(F)c(F)c(F)c(F)c3F)ccc2cc1-c1ccc2ccccc2n1,-49.7%
13,Cc1ccc(-c2nc3ccccc3o2)cc1NC(=O)c1ccco1,3.1%
14,Cn1cc(C=C2C(=O)NC(=S)NC2=O)c2ccccc21,8.8%
15,O=C(Nc1ccc2nn(-c3ccc(F)cc3)nc2c1)c1ccc(-c2ccc([N+](=O)[O-])cc2)o1,8.2%
16,Cc1cc(C=C2C(=O)c3ccccc3C2=O)c(C)n1-c1cccc([N+](=O)[O-])c1,11.8%
17,O=C1OC(c2ccccc2)=C/C1=C/c1ccc2c(c1)OCO2,-0.2%
18,CC(=O)NCCN=Cc1cc2n(c1O)-c1ccccc1C2=O,167%
19,O=C1NC(=O)N(c2ccc(Cl)cc2)C(=O)/C1=C\c1ccc(-c2ccc(C(=O)O)c(Cl)c2)o1,-7.8%
20,O=C(Cn1cc(/C=C2/C(=O)NC(=O)N(c3cccc(Cl)c3)C2=O)c2ccccc21)Nc1ccccc1,94.7%
21,N#C/C(=C(/O)CO/N=C/c1ccccc1Cl)c1nc2ccccc2[nH]1,53.6%
22,O=C(NC(=S)Nc1ccc(-c2nc3ncccc3o2)cc1)c1ccco1,112%
23,O=C(NCc1cccs1)c1sc2cc(F)ccc2c1Cl,-3.8%
24,O=c1[nH]c2ccc(Nc3nc4ccccc4nc3NS(=O)(=O)c3ccc(Cl)cc3)cc2[nH]1,102%
25,COc1ccc(C(=O)CSc2nc3c(c(-c4ccc(C)o4)c2C#N)CCCC3)cc1,7.6%
26,CC1=C(C(=O)OCCc2ccccc2)C(c2ccccc2OCc2ccccc2)C2=C(CCCC2=O)N1 (stereo not drawn),-6%

row,SMILES,displacement
1,O=C1NC(=Nc2ccc(O)cc2)S/C1=C/C=C/c1ccccc1,-5.6%
2,COc1ccc(OC(C)C(=O)Nc2ccc(N(C)C)cc2)cc1 (stereo not drawn),9.1%
3,CN1/C(=C\C=N\Nc2ccc([N+](=O)[O-])cc2)C(C)(C)c2ccccc21,-4.6%
4,COC(=O)c1ccc(C(=O)OC)c(NC(=O)/C=C/c2ccco2)c1,63.5%
5,CN1CCO/C1=C(C#N)\C=C1/C(=O)N(c2c(Cl)cccc2Cl)c2ccccc21,67.6%
6,O=c1c2c(nc3cc(-c4ccc(Br)cc4)[nH]n13)CCS2,-9.1%
7,COc1ccc(CC(c2nc3ccccc3[nH]2)C(C)c2nc3ccccc3[nH]2)cc1 (stereo not drawn),8%
8,CCOC(=O)C1=C(C)N=c2s/c(=C\c3ccc(Br)o3)c(=O)n2C1c1cccc(OC)c1 (stereo not drawn),10.7%
9,CCC(=O)NC(Nc1ccc(OC)cc1)(C(F)(F)F)C(F)(F)F,-2.7%
10,Cc1ccc(/C=C(\C#N)c2nc(-c3cccc(Br)c3)cs2)o1,164%
11,O=C(N/N=C/c1ccccc1)c1cc(Br)ccc1O,7.4%
12,O=C(COc1ccc(Cl)cc1Br)NNC(=O)c1ccncc1,-4.5%
13,O=S(=O)(Nc1ccc(SC(F)F)cc1)c1cccc2cccnc12,1.7%
14,O=C(O)/C=C\C(=O)Nc1ccccc1SC(F)(F)F,9.3%
15,O=C(O)CCCCCN1C(=O)C(=O)/C(=C(/O)c2ccccc2)C1c1cccc(F)c1 (stereo not drawn),-11.9%
16,O=C(O/C(=C/c1nccn1Cc1ccc(Cl)cc1)c1ccccc1)c1ccccc1,-1.2%
17,CCOC(=O)C1=C(C)N=c2s/c(=C\c3ccccc3Cl)c(=O)n2C1c1ccc(OC)c(OC)c1 (stereo not drawn),106%
18,Cc1ccc(-c2nnc(N)s2)cc1C,5.1%
19,Cc1nc(C)c(/C(O)=C/c2nc3ccccc3oc2=O)s1,-1.1%
20,Cc1ccc(C(=O)N2CCC(C(N)=O)CC2)cc1[N+](=O)[O-],-0.2%
21,O=C(N/N=C/c1ccccc1Cl)c1ccccn1,-9.6%
22,N#Cc1c(N)sc2c1CCN(Cc1ccccc1)C2,3.4%
23,Cc1no[n+]([O-])c1COc1ccc(/C=C2\N=C(c3ccccc3)OC2=O)cc1,-9.9%
24,CCOc1cc(/C=N/n2cnnc2)ccc1OCCOc1ccc(Br)cc1,19.3%
25,CC(=O)Nc1ccc(-c2nc3ccc(C)cc3s2)cc1,-3.9%
26,Cc1oc2cc(OCC(=O)OCc3ccccc3)ccc2c(=O)c1-c1nc2ccccc2s1,11.3%
